Where a name gives a salt, the structure may show the parent alone.
Key:
Details in all cases: incubation time: 27 h, anaerobic, 37 °C;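 for the amine columns active = adjusted P below 0.05 in both replicates with a change the same way and a mean fold change under 0.8 or over 1.25; inactive = the rest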
[1] = test system: Clostridium sporogenes DSM 1664; assay: growth (OD595) fold change vs plate DMSO controls (fold change (ratio)); higher = more growth
Method in brief: (§1)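 The reported measure is growth: the fold change against the median of DMSO controls on the plate. Absorbance at 595 nm from anaerobic 96-well mGAM cultures grown for 27 h at 37 °C was blank-subtracted, corrected for background with 20 µM compound solutions in water, and converted to OD with a calibration factor of 5. Fold changes above 1.5 appear as NA, and values are the mean of 2 biological replicates.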

[2] = test system: Escherichia coli IAI1; assay: as above
Method in brief: as §1

[3] = test system: Klebsiella aerogenes DSM 30053; assay: as above
Method in brief: as §1

[4] = test system: Ruminococcus gnavus DSM 108212; assay: as above
Method in brief: as §1

[5] = test system: Klebsiella aerogenes DSM 30053; assay: fold change of Histamine concentration vs plate DMSO controls (fold change (ratio)); higher = more amine produced, active = hit call of the paper (significant change in both replicates, either direction)
Method in brief: (§2)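 Extracts of whole anaerobic mGAM cultures were analysed for amines by LC–triple-quadrupole MS with dynamic MRM and external calibration curves, with drift corrected within batch. Four gut strains were grown at 37 °C for 27 h in 80 µL wells with compounds at 20 µM final, sweeteners at 50 µM final. Each value expresses fold change over plate DMSO controls. The average of 2 biological replicates is shown.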

[6] = test system: Clostridium sporogenes DSM 1664; assay: fold change of Tryptamine concentration vs plate DMSO controls (fold change (ratio)); higher = more amine produced, active = hit call of the paper (significant change in both replicates, either direction)
Method in brief: as §2

[7] = test system: Ruminococcus gnavus DSM 108212; assay: as above
Method in brief: as §2

[8] = test system: Escherichia coli IAI1; assay: fold change of Putrescine concentration vs plate DMSO controls (fold change (ratio)); higher = more amine produced, active = hit call of the paper (significant change in both replicates, either direction)
Method in brief: as §2

[9] = test system: Klebsiella aerogenes DSM 30053; assay: as above
Method in brief: as §2

[10] = test system: Escherichia coli IAI1; assay: fold change of Cadaverine concentration vs plate DMSO controls (fold change (ratio)); higher = more amine produced, active = hit call of the paper (significant change in both replicates, either direction)
Method in brief: as §2

[11] = test system: Klebsiella aerogenes DSM 30053; assay: as above
Method in brief: as §2

[12] = test system: Ruminococcus gnavus DSM 108212; assay: fold change of 2-Phenylethylamine concentration vs plate DMSO controls (fold change (ratio)); higher = more amine produced, active = hit call of the paper (significant change in both replicates, either direction)
Method in brief: as §2

SMILES | growth [1] | growth [2] | growth [3] | growth [4] | fold change of Histamine concentration [5] | fold change of Tryptamine concentration [6] | fold change of Tryptamine concentration [7] | fold change of Putrescine concentration [8] | fold change of Putrescine concentration [9] | fold change of Cadaverine concentration [10] | fold change of Cadaverine concentration [11] | fold change of 2-Phenylethylamine concentration [12]
Cc1oncc1C(=O)Nc1ccc(C(F)(F)F)cc1 [Leflunomide] (20 µM) | 1.13 | 0.978 | 1.03 | 0.971 | 1.06 (inactive) | 0.995 (inactive) | 0.998 (inactive) | 1.01 (inactive) | 1.01 (inactive) | 1.08 (inactive) | 1 (inactive) | 1.01 (inactive)
N=C(N)NCC1COC2(CCCCC2)O1 (stereo not given) [Guanadrel sulfate] (20 µM) | 0.98 | 0.972 | 0.986 | 1.16 | 1.04 (inactive) | 1 (inactive) | 1.04 (inactive) | 0.993 (inactive) | 1.04 (inactive) | 0.99 (inactive) | 1 (inactive) | 1.06 (inactive)
COc1ccc(C(=O)CC(=O)c2ccc(C(C)(C)C)cc2)cc1 [Avobenzone] (20 µM) | 0.839 | 0.95 | 0.975 | 0.891 | 1.01 (inactive) | 0.932 (inactive) | 1.02 (inactive) | 0.998 (inactive) | 0.993 (inactive) | 1.05 (inactive) | 0.988 (inactive) | 1.08 (inactive)
Cc1scc2c1N(C(=O)CN1CCN(C)CC1)c1ccccc1NC2=O [Telenzepine dihydrochloride] (20 µM) | 1.09 | 1.07 | 1 | 1.01 | 0.927 (inactive) | 1.01 (inactive) | 1.01 (inactive) | 1.06 (inactive) | 0.984 (inactive) | 1 (inactive) | 1.01 (inactive) | 0.964 (inactive)
O=C(Nc1ccccc1)OCC(CN1CCCCC1)OC(=O)Nc1ccccc1 (stereo not given) [Diperodon hydrochloride] (20 µM) | 1.11 | 0.998 | 0.962 | 0.942 | 1.05 (inactive) | 0.94 (inactive) | 0.952 (inactive) | 0.975 (inactive) | 1.03 (inactive) | 1.03 (inactive) | 0.976 (inactive) | 0.923 (inactive)
OC[C@@H](O)[C@@H](O)[C@H](O)[C@@H](O)CO [Sorbitol] (50 µM) | 1.06 | 0.929 | 0.967 | 1.1 | 1.03 (inactive) | 0.988 (inactive) | 0.966 (inactive) | 0.923 (inactive) | 0.869 (inactive) | 1.1 (inactive) | 1.06 (inactive) | 0.959 (inactive)
Cc1cc(C(=O)NNCc2ccccc2)no1 [Isocarboxazid] (20 µM) | 1.17 | 1.04 | 1.18 | 0.995 | 0.915 (inactive) | 1.09 (inactive) | 1.07 (inactive) | 1.05 (inactive) | 0.987 (inactive) | 0.983 (inactive) | 1.02 (inactive) | 1.09 (inactive)
Cn1c(=O)c2c(ncn2C)n(C)c1=O [Caffeine] (20 µM) | 1.15 | 0.986 | 0.977 | 0.963 | 1.07 (inactive) | 0.982 (inactive) | 1.06 (inactive) | 0.987 (inactive) | 0.997 (inactive) | 1.03 (inactive) | 0.987 (inactive) | 1.06 (inactive)
CCCCCOC(=O)Nc1nc(=O)n([C@@H]2O[C@H](C)[C@@H](O)[C@H]2O)cc1F [Capecitabine] (20 µM) | 1.12 | 0.991 | 1.07 | 0.98 | 0.921 (inactive) | 0.982 (inactive) | 1.03 (inactive) | 0.993 (inactive) | 0.99 (inactive) | 1.01 (inactive) | 1 (inactive) | 1.06 (inactive)
CC(C)=CCOc1ccc(/C=C/C(=O)c2ccc(OCC=C(C)C)cc2OCC(=O)O)cc1 [Sofalcone] (20 µM) | 0.713 | 0.964 | 0.98 | 0.927 | 1 (inactive) | 0.425 (active) | 0.669 (active) | 1.01 (inactive) | 1 (inactive) | 1.03 (inactive) | 0.992 (inactive) | 0.689 (inactive)
Cc1[nH]cnc1CN1CCc2c(c3ccccc3n2C)C1=O [Alosetron hydrochloride] (20 µM) | 1.17 | 0.97 | 1.02 | 1.13 | 0.979 (inactive) | 1.04 (inactive) | 0.996 (inactive) | 0.971 (inactive) | 1.02 (inactive) | 0.945 (inactive) | 1.01 (inactive) | 0.975 (inactive)
CCCc1nc2c(C)cc(-c3nc4ccccc4n3C)cc2n1Cc1ccc(-c2ccccc2C(=O)O)cc1 [Telmisartan] (20 µM) | 0.962 | 0.99 | 1.02 | 0.953 | 1.02 (inactive) | 0.911 (inactive) | 0.966 (inactive) | 1.04 (inactive) | 1.01 (inactive) | 1.05 (inactive) | 0.996 (inactive) | 1.01 (inactive)
COc1ccc(-c2cc(=S)ss2)cc1 [Anethole-trithione] (20 µM) | 0.802 | 1.01 | 0.968 | 1.04 | 1.04 (inactive) | 1.18 (inactive) | 1.07 (inactive) | 1.01 (inactive) | 0.972 (inactive) | 1.01 (inactive) | 0.986 (inactive) | 1.07 (inactive)
C[C@H](CCC(=O)O)[C@H]1CC[C@H]2[C@@H]3[C@@H](O)C[C@@H]4C[C@H](O)CC[C@]4(C)[C@H]3CC[C@]12C [Urosiol] (20 µM) | 0.969 | 1.05 | 1.06 | 1.02 | 0.998 (inactive) | 1.08 (inactive) | 1.08 (inactive) | 1.01 (inactive) | 0.961 (inactive) | 0.954 (inactive) | 1.05 (inactive) | 1.1 (inactive)
CNCC[C@@H](Oc1ccccc1C)c1ccccc1 [Tomoxetine hydrochloride] (20 µM) | 1.11 | 1.01 | 0.98 | 1.1 | 0.978 (inactive) | 1.1 (inactive) | 1 (inactive) | 0.969 (inactive) | 0.968 (inactive) | 0.989 (inactive) | 1 (inactive) | 1.05 (inactive)
CCCCC(=O)O[C@H]1CC[C@H]2[C@@H]3CCc4cc(O)ccc4[C@H]3CC[C@]12C [Estradiol Valerate] (20 µM) | 0.581 | 0.995 | 0.996 | 1.05 | 0.898 (inactive) | 0.24 (active) | 1 (inactive) | 0.88 (inactive) | 0.925 (inactive) | 0.926 (inactive) | 1.05 (inactive) | 0.953 (inactive)
CN1CCN(CC(=O)N2c3ccccc3C(=O)Nc3cccnc32)CC1 [Pirenzepine dihydrochloride] (20 µM) | 1.06 | 1.02 | 0.992 | 1.03 | 1.1 (inactive) | 1.02 (inactive) | 0.993 (inactive) | 1.01 (inactive) | 1.08 (inactive) | 0.99 (inactive) | 1.04 (inactive) | 0.916 (inactive)
CC=CC1=C(C(=O)O)N2C(=O)[C@@H](NC(=O)[C@H](N)c3ccc(O)cc3)[C@H]2SC1 [Cefprozil] (20 µM) | 0.404 | 1.01 | 0.983 | 0.5 | 1.06 (inactive) | 0.324 (active) | 0.637 (inactive) | 0.914 (inactive) | 1.02 (inactive) | 0.955 (inactive) | 1.02 (inactive) | 0.843 (inactive)
Cc1cccc(C)c1NC(=O)C1CCCCN1C (stereo not given) [Mepivacaine hydrochloride] (20 µM) | 1.21 | 1.02 | 1.08 | 0.946 | 0.905 (inactive) | 1.02 (inactive) | 1.06 (inactive) | 1 (inactive) | 0.977 (inactive) | 1 (inactive) | 1.01 (inactive) | 1.05 (inactive)
COCCc1ccc(OCC(O)CNC(C)C)cc1 (stereo not drawn) [Metoprolol-(+)-tartrate salt] (20 µM) | 1.01 | 1.03 | 1.03 | 1.05 | 0.856 (inactive) | 1.02 (inactive) | 1.03 (inactive) | 0.998 (inactive) | 0.955 (inactive) | 1.02 (inactive) | 1 (inactive) | 0.995 (inactive)
Cc1c(O)c(=O)ccn1C [Deferiprone] (20 µM) | 1 | 0.999 | 1.04 | 1.06 | 1.03 (inactive) | 1.05 (inactive) | 1.02 (inactive) | 1 (inactive) | 1.01 (inactive) | 1.03 (inactive) | 0.999 (inactive) | 1 (inactive)
COc1ccc2c(c1)c(CC(=O)O)c(C)n2C(=O)c1ccc(Cl)cc1 [Indomethacin] (20 µM) | 0.988 | 1 | 1.02 | 1.04 | 0.997 (inactive) | 0.988 (inactive) | 0.981 (inactive) | 1.01 (inactive) | 1.01 (inactive) | 1 (inactive) | 0.989 (inactive) | 0.979 (inactive)
NCCc1c[nH]cn1 [Histamine dihydrochloride] (20 µM) | 0.927 | 1.16 | 1.01 | 0.893 | 1.05 (inactive) | 1.05 (inactive) | 1.06 (inactive) | 1.16 (inactive) | 1.02 (inactive) | 0.952 (inactive) | 0.992 (inactive) | 1.05 (inactive)
C=C(NC(=O)C(=C)NC(=O)c1csc(C2=N[C@@H]3c4csc(n4)[C@H]4NC(=O)c5csc(n5)[C@H]([C@](C)(O)[C@@H](C)O)NC(=O)[C@H]5CSC(=N5)/C(=C/C)NC(=O)[C@H]([C@@H](C)O)NC(=O)c5csc(n5)[C@]3(CC2)NC(=O)[C@H](C)NC(=O)C(=C)NC(=O)[C@H](C)NC(=O)[C@H]([C@@H](C)CC)N[C@@H]2C=Cc3c([C@H](C)O)cc(nc3[C@H]2O)C(=O)O[C@@H]4C)n1)C(N)=O [Thiostrepton] (20 µM) | 0.00647 | 1.05 | 1.14 | 0.164 | 0.968 (inactive) | 0.033 (active) | 0.0887 (active) | 1.03 (inactive) | 1.03 (inactive) | 1.02 (inactive) | 1.02 (inactive) | 0.084 (active)
N[C@@H](C(=O)N[C@@H]1C(=O)N2C(C(=O)O)=C(Cl)CS[C@H]12)c1ccccc1 [Cefaclor hydrate] (20 µM) | 0.594 | 0.999 | 1.06 | 0.999 | 0.947 (inactive) | 0.846 (inactive) | 0.783 (inactive) | 0.939 (inactive) | 1.07 (inactive) | 1.23 (inactive) | 1.03 (inactive) | 0.859 (inactive)

Source: the supplement of paper PMC12494721
